Test results taken from PubChem BioAssay AID1456 (Vanderbilt High Throughput Screening Facility, 2008).
The whole screen tested about 190,000 compounds, of which about 4,100 (2.2%) were called active. Many of the other results were omitted from the sample, so actives are more common in it than they were. A number with no mark means an inactive call.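 How the source made its calls: active means thallium flux slope and its plate-corrected score both differing from the plate sample mean at a set confidence after two filtering rounds, in either direction; inactive means the rest.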

Molecular target: Solute carrier family 12 member 5 (Homo sapiens) (UniProt Q9H2X9)
Sequence (Q9H2X9 whole entry, looked up): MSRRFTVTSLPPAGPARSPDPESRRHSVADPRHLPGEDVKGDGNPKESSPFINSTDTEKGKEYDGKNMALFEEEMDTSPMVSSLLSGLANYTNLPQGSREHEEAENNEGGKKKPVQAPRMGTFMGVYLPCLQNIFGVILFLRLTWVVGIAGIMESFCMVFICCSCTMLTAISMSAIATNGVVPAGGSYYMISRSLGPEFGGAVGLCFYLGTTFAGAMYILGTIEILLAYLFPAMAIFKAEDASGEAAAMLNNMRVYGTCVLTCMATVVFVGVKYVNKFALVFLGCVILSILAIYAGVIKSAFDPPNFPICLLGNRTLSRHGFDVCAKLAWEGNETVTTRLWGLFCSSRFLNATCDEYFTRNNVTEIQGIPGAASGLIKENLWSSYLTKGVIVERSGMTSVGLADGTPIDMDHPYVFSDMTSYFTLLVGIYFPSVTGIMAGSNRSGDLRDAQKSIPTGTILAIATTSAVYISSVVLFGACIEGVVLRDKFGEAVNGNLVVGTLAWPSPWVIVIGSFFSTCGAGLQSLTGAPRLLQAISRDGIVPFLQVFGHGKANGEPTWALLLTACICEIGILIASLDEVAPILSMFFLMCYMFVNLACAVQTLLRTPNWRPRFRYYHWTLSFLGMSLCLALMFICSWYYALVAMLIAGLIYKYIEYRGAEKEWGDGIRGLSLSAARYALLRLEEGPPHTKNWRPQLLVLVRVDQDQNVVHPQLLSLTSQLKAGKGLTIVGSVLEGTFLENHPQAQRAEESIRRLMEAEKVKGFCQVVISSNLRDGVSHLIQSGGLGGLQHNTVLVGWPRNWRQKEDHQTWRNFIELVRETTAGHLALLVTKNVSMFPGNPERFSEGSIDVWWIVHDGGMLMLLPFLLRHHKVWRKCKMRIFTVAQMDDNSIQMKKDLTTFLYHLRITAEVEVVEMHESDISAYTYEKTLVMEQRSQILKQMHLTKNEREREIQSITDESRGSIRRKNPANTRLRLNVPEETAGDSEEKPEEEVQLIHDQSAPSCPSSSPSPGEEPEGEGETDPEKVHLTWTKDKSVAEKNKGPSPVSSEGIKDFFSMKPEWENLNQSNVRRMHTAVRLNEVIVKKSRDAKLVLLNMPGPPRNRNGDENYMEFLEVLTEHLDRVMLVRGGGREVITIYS
Experiment: modulation of human KCC2 ion transport – cell-based, HEK293 KCC2, FluoZin-2 fluorescence, MLSMR, primary screen (AID 1456);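 further: slope of fluorescence scaled to starting intensity during 10 to 20 s after thallium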
Settings: KCC2 cells, thallium flux FluoZin-2 fluorescence; at 10 µM

Compound	B-score of Tl+ flux slope (higher = more flux/activation; lower = inhibition)
COc1cc(-n2c(=S)[nH]c3ccc(C)cc3c2=O)c(Cl)cc1Cl	69.6 (active)
c1cc2c(cc1[C@H]1OC[C@H]3[C@@H]1CO[C@@H]3c1ccc3c(c1)OCO3)OCO2	0.711
CNC(=O)O/N=C(\N)Cc1csc2ccccc12	0.111
COc1cccc(CN2CCCC(C(=O)c3ccccc3SC)C2)c1O (stereo not given)	-3.42
CCC1(C)CC(CCNCc2ccc(N(C)C)cc2)(c2ccc(F)cc2)CCO1 (stereo not given)	1.55
CCCCC(=O)N/N=C/c1c(O)n(-c2ccccc2)c(=O)[nH]c1=O	-0.272
COc1cc(OC)cc(C2(C#N)CCN(C)CC2)c1	-0.32
O=C(CSC1c2ccccc2-c2ccccc21)N/N=C/c1ccccc1	2.57 (active)
CSc1ccc(C(=O)C2CCCN(Cc3ccn[nH]3)C2)cc1 (stereo not given)	0.628
Cc1ccc(CN2CCCC(C(=O)c3ccc4c(c3)OCO4)C2)cc1C (stereo not given)	-0.421
